# The supplement of paper PMC9135407
# Where “and” joins values, the source holds several entries; their conditions need not be identical. Identical values can stand only once. Counter-ions that a name gives are not always drawn. Screen size: about 5,800 compounds; about 620 (11%) showed activity. The sample as a whole holds a higher share of actives than the screen did. A number with no mark means an inactive call.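 Rule for the calls: active = score above a cut-off or among the top three wells of a plate; in these data no inactive exceeds 0.85.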
# Tested on: primary human hepatic stellate cells (donor 1)
# Assay: scaled lipid accumulation score (0 = DMSO-like, 1 = nortriptyline-like); higher = stronger HSC inactivation (lipid re-accumulation), active = hit call of the paper
# Details: 48 h
# [1] = library stock concentration: 3.33 mM
# [2] = library stock concentration: 80 uM
# [3] = library stock concentration: 400 uM
# [4] = library stock concentration: 2 mM
# [5] = library stock concentration: 10 mM
# [6] = library stock concentration: 1 mM
structure (smiles),measurement,setting,value
"O=C(O)C=Cc1cc(Br)c(Br)c(Br)c1Br [Casein Kinase II Inhibitor III, TBCA]",scaled lipid accumulation score,[1],≤ 0
Cc1cccc(-c2[nH]c(CNc3ccccc3F)nc2-c2ccc3ncnn3c2)n1,scaled lipid accumulation score,[2],≤ -0.001
same,scaled lipid accumulation score,[3],≤ -0.001
same,scaled lipid accumulation score,[4],≤ -0.001
same,scaled lipid accumulation score,[5],≤ -0.001
CCCCCCCCCCCCCCCCOC[C@@H](O)COP(=O)(O)O [1-Hexadecyl Lysophosphatidic Acid],scaled lipid accumulation score,[6],≤ 0
Cc1nc(N=Nc2ccc(C(=O)O)cc2)c(COP(=O)(O)O)c(C=O)c1O,scaled lipid accumulation score,[5],0.139
CCCCCCCCCCCCCCCCCC(=O)NCCS(=O)(=O)O [N-Stearoyl Taurine],scaled lipid accumulation score,[6],0.008
CNC(=O)c1ccc(C)c(-n2c(C)cc(OCc3ccc(F)cc3F)c(Br)c2=O)c1,scaled lipid accumulation score,[2],0.057
same,scaled lipid accumulation score,[3],0.038
same,scaled lipid accumulation score,[4],0.056
same,scaled lipid accumulation score,[1],0.014
same,scaled lipid accumulation score,[5],≤ 0 and ≤ -0.001
CCN(CCCOc1ccc2c(Nc3cc(CC(=O)Nc4cccc(F)c4)[nH]n3)ncnc2c1)CCOP(=O)(O)O [Barasertib],scaled lipid accumulation score,[2],0.022
same,scaled lipid accumulation score,[3],≤ -0.001
same,scaled lipid accumulation score,[4],0.115
same,scaled lipid accumulation score,[5],0.242
"CCC=CCC=CCC=CCCCCCCCCCC(=O)O [11(Z),14(Z),17(Z)-Eicosatrienoic Acid]",scaled lipid accumulation score,[6],≤ 0
O=S(=O)(c1ccccc1)c1cnc2c(N3CCNCC3)cccc2c1 [listing 1 of 2 here],scaled lipid accumulation score,[5],0.994 (active)
Cc1ccc(Sc2ccccc2N2CCNCC2)c(C)c1,scaled lipid accumulation score,[1],0.769
same,scaled lipid accumulation score,[5],0.102
O=S(=O)(c1ccccc1)c1cnc2c(N3CCNCC3)cccc2c1 [listing 2 of 2 here],scaled lipid accumulation score,[1],0.285
CCCCCCC[C@H](O)/C=C/[C@@H]1[C@@H](C/C=C\CCCC(=O)O)[C@@H](O)C[C@H]1O [20-ethyl Prostaglandin F2.alpha.],scaled lipid accumulation score,[6],≤ 0
NC(=O)Nc1cc(-c2cccc(F)c2)sc1C(=O)N[C@H]1CCCNC1 [listing 1 of 2 here],scaled lipid accumulation score,[1],0.879 (active)
NC(=O)Nc1cc(-c2ccccc2)sc1C(N)=O [IKK-2 Inhibitor XI],scaled lipid accumulation score,[1],≤ 0
NC(=O)Nc1cc(-c2cccc(F)c2)sc1C(=O)N[C@H]1CCCNC1 [listing 2 of 2 here],scaled lipid accumulation score,[2],≤ 0
same,scaled lipid accumulation score,[3],0.06 and ≤ -0.005
same,scaled lipid accumulation score,[4],0.23 and 0.444
same,scaled lipid accumulation score,[5],0.559 and 0.276
CNCC(O)c1ccc(O)c(O)c1 (racemic) [(+/-)-Epinephrine hydrochloride],scaled lipid accumulation score,[5],≤ 0
"CCCCC[C@H](O)CC[C@@H]1[C@@H](C/C=C\CCCC(=O)O)[C@@H](O)C[C@H]1O [13,14-dihydro Prostaglandin F2.alpha.]",scaled lipid accumulation score,[6],≤ 0
